Test results reported in PMC4336329 (PLoS ONE, 2015).
Hit rate of the full screen: of about 310,000 compounds, about 14,000 (4.5%) showed an effect of 50% or more. The effect is printed as a negative number. The full list was thinned out, with strong results kept by preference.

Molecular target: human ether-à-go-go-related gene (hERG) potassium channel (human, UniProt Q12809)
Test: primary screen, population patch clamp on CHO cells stably expressing hERG; higher = less effect of the substance
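Further: peak tail current of the secondary pulse compared with the same well before compound.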

Sequence of human ether-à-go-go-related gene (hERG) potassium channel (Q12809 whole entry, looked up): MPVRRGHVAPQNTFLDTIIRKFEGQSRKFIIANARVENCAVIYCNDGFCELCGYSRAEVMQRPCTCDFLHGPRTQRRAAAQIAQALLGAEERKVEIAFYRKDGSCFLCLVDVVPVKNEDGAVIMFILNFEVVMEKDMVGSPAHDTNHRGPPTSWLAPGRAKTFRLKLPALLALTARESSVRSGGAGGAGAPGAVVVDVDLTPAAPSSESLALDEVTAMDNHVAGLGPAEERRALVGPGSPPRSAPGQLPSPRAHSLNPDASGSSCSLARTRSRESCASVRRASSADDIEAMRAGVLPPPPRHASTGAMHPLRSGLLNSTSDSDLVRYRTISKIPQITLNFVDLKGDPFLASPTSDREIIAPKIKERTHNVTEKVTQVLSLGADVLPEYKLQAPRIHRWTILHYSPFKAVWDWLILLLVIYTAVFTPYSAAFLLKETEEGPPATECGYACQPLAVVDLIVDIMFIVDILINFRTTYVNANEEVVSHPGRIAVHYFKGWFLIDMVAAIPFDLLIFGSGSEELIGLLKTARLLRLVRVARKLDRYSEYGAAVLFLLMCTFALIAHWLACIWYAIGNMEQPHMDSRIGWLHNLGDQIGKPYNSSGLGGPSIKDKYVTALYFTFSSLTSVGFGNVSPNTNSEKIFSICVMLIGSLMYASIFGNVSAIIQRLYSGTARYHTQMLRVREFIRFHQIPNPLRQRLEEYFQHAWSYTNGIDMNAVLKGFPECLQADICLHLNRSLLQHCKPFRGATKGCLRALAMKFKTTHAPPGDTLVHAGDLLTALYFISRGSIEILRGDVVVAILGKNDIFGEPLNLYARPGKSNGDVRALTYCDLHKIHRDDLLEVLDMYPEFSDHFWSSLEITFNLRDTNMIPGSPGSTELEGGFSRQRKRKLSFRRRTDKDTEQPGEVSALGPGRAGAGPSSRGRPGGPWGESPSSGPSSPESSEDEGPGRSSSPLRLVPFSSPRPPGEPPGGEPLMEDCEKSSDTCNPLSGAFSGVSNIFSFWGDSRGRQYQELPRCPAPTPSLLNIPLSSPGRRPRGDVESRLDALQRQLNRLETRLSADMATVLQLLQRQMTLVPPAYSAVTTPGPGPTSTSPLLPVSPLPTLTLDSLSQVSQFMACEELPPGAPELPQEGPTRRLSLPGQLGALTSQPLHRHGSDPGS

| Compound | hERG current change (%, negative = inhibition) at 10uM |
| --- | --- |
| Cc1nnc(NC(=O)c2cccc(F)c2)s1 | 4.08% |
| Cc1c(C(=O)N2CCN(c3ccc(F)cc3)CC2)sc2nc(-c3ccccc3)cn12 | -13.4% |
| Cc1ccc(CS(=O)Cc2ccc(C(=O)NC3CCC(C)CC3)o2)cc1 (centres unmarked) | -51% |
| CC(C)n1cnc2cc(NCc3ccccc3O)ccc21 | 3.94% |
| CC(C)(C)OC(=O)NC(CC(=O)OCc1ccccc1)C(=O)O (centres unmarked) | 10.1% |
| OCCCc1nc2n(n1)C(c1ccccc1)C=C(c1ccccc1)N2 (centres unmarked) | -17.3% |
| Fc1ccccc1-c1nc(NCCCN2CCOCC2)c2ccccc2n1 | -45.9% |
| COc1ccc2cc(C(=O)C3CCCN(Cc4cnc(C)s4)C3)ccc2c1 (centres unmarked) | -28.8% |
| COc1ccc(NC(=O)c2ccc(NC(=O)COC(=O)CC(NC(=O)c3ccccc3Cl)c3ccccc3)cc2)cc1 (centres unmarked) | -2.55% |
| CCOC(=O)CC(=O)CSc1ccc2nnc(-c3ccc(F)cc3)n2n1 | -23.4% |
| CN(C)c1nc(N)nc(-c2nc3ccccc3s2)n1 | -3.77% |
| COc1cccc(NC(=O)N2CCC(n3nnc4ccccc43)CC2)c1 | -18.8% |
| COc1ccc(/C=N/NC(=O)c2ccco2)cc1Cn1nc(C)cc1C | -2.47% |
| COC(=O)c1ccc(-c2ccco2)n1Cc1ccccc1Cl | -1.48% |
| CCN(CC(=O)Nc1c(F)cccc1F)C(=O)CCN1C(=O)c2cccc([N+](=O)[O-])c2C1=O | 16.2% |
| CCOC(=O)c1sc2ncnc(N3CCN(C)CC3)c2c1C | -24.3% |
| CC(=O)c1ccc(OCC(O)CN2CC(C)OC(C)C2)cc1.Cl (centres unmarked) | 8.19% |
| CCCCn1c(N)c(N(Cc2ccccc2OC)C(=O)c2cc(=O)[nH]c3ccccc23)c(=O)[nH]c1=O | 17.1% |
| CCOc1ccc(NC(=O)CN2CCN(Cc3c(F)cccc3F)CC2)cc1 | -75.3% |

| Compound | hERG current change (%, negative = inhibition) at 10uM |
| --- | --- |
| CC(C)(C)c1ccc(C(=O)Nc2cccc3ncccc23)cc1 | -2.82% |
| CCCCn1c(O)c(/C(CC)=N/N2CCCCC2c2cccnc2)c(=O)[nH]c1=S (centres unmarked) | -27% |
| O=C(O)C(=O)O.c1ccc(CC2CCN(Cc3ccccn3)CC2)cc1 | -23.1% |
| O=C(C1CCC(=O)N(C2CCCC2)C1)N1CCN(c2ccc(Cl)cc2)CC1 (centres unmarked) | -61% |
| CC(NC(=O)C(C)N1CCN(Cc2ccccc2)CC1)c1ccc(F)cc1 (centres unmarked) | 5.35% |
| O=C(CN1CCN(Cc2ccccc2)CC1)Nc1cccc(C(F)(F)F)c1 | -71.6% |
| CCOc1ccccc1C(=O)Nc1nnc(C(C)C)s1 | -1.92% |
| COC(=O)c1cnc(Oc2ccc(NC(=O)NC(=O)c3c(OC)cccc3OC)cc2)cc1C(F)(F)F | -14.1% |
| CCOCCCNC(=O)c1ccc2nc(-c3ccc(OC)c(OC)c3)c(-c3ccc(OC)c(OC)c3)nc2c1 | 6.99% |
| Cc1ccccc1C(=O)Nc1ccnn1C1CCN(CCCc2ccccc2)CC1 | -78.4% |
| COc1cc(/C=C2/C(=N)N3C=CSC3=NC2=O)ccc1OCCCOc1cc(C)ccc1C | 2.54% |
| Cc1cc(C)c(S(=O)(=O)NCc2cccnc2)c(C)c1 | -2.97% |
| O=C(NCCN1CCOCC1)c1ccc(Cl)c(S(=O)(=O)N2CCCCC2)c1 | -58.3% |
| CC(NC(=O)Cc1cccs1)c1ccccc1 (centres unmarked) | 24.5% |
| CC1CCN(CCc2nc3cc(NC(=O)Nc4ccccc4)ccc3n2C)CC1 | -44.4% |
| COc1cc([N+](=O)[O-])ccc1NC(=O)CN1CCCC1 | 3.84% |
| Cc1ccc(S(=O)(=O)N(C)c2c(C)ccc(S(=O)(=O)N3CCN(C=O)CC3)c2C)cc1 | -42.8% |
| Cc1cccc(N2CCN(C(=O)Cn3ccc4ccccc4c3=O)CC2)c1C | -23.1% |
| O=C(/C=C/c1cccs1)Nc1sc2c(c1C(=O)O)CCCC2 | 28.5% |

| Compound | hERG current change (%, negative = inhibition) at 10uM |
| --- | --- |
| COc1ccc(OC)c(CNc2ncc(-c3cccc([N+](=O)[O-])c3)n2C)c1.O=C(O)C(=O)O | -54.8% |
| COc1ccc(CCn2c(=N)c(S(=O)(=O)c3ccccc3)cc3c(=O)n4ccccc4nc32)cc1 | 10.9% |
| CN(C(=S)Nc1ccc(SC(F)F)cc1)C(c1ccccc1)c1ccccc1 | -0.128% |
| Cc1ccccc1CN1C[C@@H]2C[C@@H](c3cn[nH]c3-c3ccccc3)N3CCC[C@@]23C1=O | -5.95% |
| Cc1ccsc1C(=O)C1CCCN(Cc2cnn(C)c2)C1 (centres unmarked) | 12% |
| Cc1nc2ccccc2c(C)c1CC(=O)N(C)CC(=O)Nc1cccc(F)c1 | -55.9% |
| CC1CC(Nc2ccccc2)=CC(=O)O1 (centres unmarked) | 24.7% |
| CCn1c(SCc2ccc(C)cc2)nnc1C1CCN(S(=O)(=O)c2ccc(OC)cc2)CC1 | -64.5% |
| CN1CCN(c2ccc(C(N)=O)cc2[N+](=O)[O-])CC1 | 7.57% |
| c1ccc(CCC2CCCCN2Cc2cn[nH]c2-c2cc3ccccc3o2)nc1 (centres unmarked) | -74.9% |
| COc1ccccc1CNC(=O)COc1ccc2c(c1)CCC2 | -1.2% |
| CN(Cc1cccc(Cl)c1Cl)CC(O)COc1ccccc1.O=C(O)C(=O)O (centres unmarked) | -12% |
| COc1cc(-c2cc(C(=O)Nc3nc4ccccc4s3)c3ccccc3n2)cc(OC)c1OC | 35.9% |
| C[C@@H]1C(=O)O[C@H]2[C@H]1CC[C@@]1(C)C(=O)C=C[C@@](C)(O)[C@H]21 | 15.6% |
| N=c1c(C(=O)NCC2CCCO2)cc2c(=O)n3ccccc3nc2n1C1CCCC1 (centres unmarked) | -76.9% |
| COc1ccc(CCNC(=O)c2ccc(-c3cccc([N+](=O)[O-])c3)o2)cc1OC | -26.7% |
| COc1cc(OC)cc(C(=O)OCC(=O)NCc2ccco2)c1 | 2.94% |
| O=C(Nc1ccc(Cl)c(Cl)c1)Nc1cc(S(=O)(=O)N2CCOCC2)ccc1N1CCCC1 | -16.6% |
